For assay [1], the target named is Cytochrome P450 2D6 (Homo sapiens) (UniProt P10635). Briefly: Cytochrome P450 Family 2 Subfamily D Member 6 (CYP2D6) small molecule antagonists: luciferase reporter qHTS assay (AID 1671196). Also: nearly all actives have a fitted effect of over 50% in size. Also: potency is read from the fitted curve at half-maximal effect. The essentials:
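P450-Glo format: CYP2D6 converts a proluciferin substrate to luciferin in an NADPH-driven reaction lasting 1 h at room temperature. Light output, proportional to CYP2D6 activity, reflects interference by test chemicals.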
On the technique in general: A reporter such as luciferase makes a cellular process visible.

Assay [2] addresses Cytochrome P450 2C19 (Homo sapiens) (UniProt P33261). Briefly: Cytochrome P450 Family 2 Subfamily C Member 19 (CYP2C19) small molecule antagonists: luciferase reporter qHTS assay (AID 1671197). Also: nearly all actives have a fitted effect of over 65% in size. Also: potency is read from the fitted curve at half-maximal effect. The essentials:
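Inhibition of CYP2C19 was scored from loss of luminescence in a P450-Glo proluciferin substrate assay, NADPH-started and run 1 h at 37C, with ketoconazole as positive control.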

In assay [3] the target is Voltage-gated inwardly rectifying potassium channel KCNH2 (Homo sapiens) (UniProt Q12809). Nature of the assay: Human Ether-a-go-go-Related Gene (hERG) channel small molecule antagonists: fluorescence cell-based qHTS assay (AID 1671200).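 Also: hERG-expressing U2OS cells given a thallium stimulus after FluxOR II dye loading; series mostly up to about 77 µM; nearly all actives have a fitted effect of over 50% in size.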 Summed up:
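Read-out: thallium influx as a surrogate for potassium, tracked as fluorescence (480 nm ex/540 nm em) every second for 2 min after Stimulus Buffer addition in dye-loaded hERG-U2OS cells.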
(In general: The hERG channel carries a current that helps repolarise heart muscle cells.)

The target in assay [4] is Cytochrome P450 3A4 (Homo sapiens) (UniProt P08684). Nature of the assay: Cytochrome P450 Family 3 Subfamily A Member 4 (CYP3A4) small molecule antagonists: luciferase reporter qHTS assay (AID 1671201). Also: nearly all actives have a fitted effect of over 50% in size. Also: potency is read from the fitted curve at half-maximal effect. Summed up: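 Luminescent readout (RLU) proportional to CYP3A4 activity, from luciferin generated off a proluciferin substrate. Enzyme–substrate mix plus compound 10 min at room temp, NADPH regeneration 1 h, detection reagent 20 min.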
Sequence of Cytochrome P450 3A4 (Homo sapiens) (P08684 whole entry, looked up): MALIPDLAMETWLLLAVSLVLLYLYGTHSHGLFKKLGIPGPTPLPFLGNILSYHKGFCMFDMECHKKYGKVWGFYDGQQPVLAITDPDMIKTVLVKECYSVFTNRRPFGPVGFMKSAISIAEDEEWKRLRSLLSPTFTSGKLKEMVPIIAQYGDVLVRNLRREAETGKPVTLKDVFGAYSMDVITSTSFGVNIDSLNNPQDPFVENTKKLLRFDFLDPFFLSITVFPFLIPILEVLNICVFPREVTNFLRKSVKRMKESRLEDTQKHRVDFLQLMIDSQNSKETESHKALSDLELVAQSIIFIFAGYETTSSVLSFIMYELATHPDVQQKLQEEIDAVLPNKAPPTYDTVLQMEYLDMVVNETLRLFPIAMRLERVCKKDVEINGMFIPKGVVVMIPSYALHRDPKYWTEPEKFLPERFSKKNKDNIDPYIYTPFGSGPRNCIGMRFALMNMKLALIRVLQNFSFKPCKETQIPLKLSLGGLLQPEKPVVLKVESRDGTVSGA

Assay [5] deals with Cytochrome P450 1A2 (Homo sapiens) (UniProt P05177). Nature of the assay: Cytochrome P450 Family 1 Subfamily A Member 2 (CYP1A2) small molecule antagonists: luciferase reporter qHTS assay (AID 1671199). Also: nearly all actives have a fitted effect of over 50% in size. Also: potency is read from the fitted curve at half-maximal effect. The essentials:
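Inhibition of CYP1A2 conversion of proluciferin to luciferin, detected by luminescence. Reaction run 1 h at room temperature with NADPH regeneration after brief compound preincubation.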

Assay [6] deals with Cytochrome P450 2C9 (Homo sapiens) (UniProt P11712). Nature of the assay: Cytochrome P450 Family 2 Subfamily C Member 9 (CYP2C9) small molecule antagonists: luciferase reporter qHTS assay (AID 1671198). Also: nearly all actives have a fitted effect of over 50% in size. Also: potency is read from the fitted curve at half-maximal effect. The essentials:
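P450-Glo proluciferin substrate with CYP2C9 enzyme; 10 min RT preincubation, then NADPH regeneration 1 h at 37C; luciferin detection reagent 20 min RT, luminescence in relative luminescence units.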

Records with an inconclusive call do not appear. The source made the active and inactive calls. Calls follow the shape of the dose curve; as a rule, active = well fitted curve in the direction sought with a large enough effect in the repeat runs; inconclusive = weak or mixed curves; inactive = no such curve, though single readings can be large; an effect the other way counts as inactive or inconclusive.

Sequence of Cytochrome P450 1A2 (Homo sapiens) (P05177 whole entry, looked up): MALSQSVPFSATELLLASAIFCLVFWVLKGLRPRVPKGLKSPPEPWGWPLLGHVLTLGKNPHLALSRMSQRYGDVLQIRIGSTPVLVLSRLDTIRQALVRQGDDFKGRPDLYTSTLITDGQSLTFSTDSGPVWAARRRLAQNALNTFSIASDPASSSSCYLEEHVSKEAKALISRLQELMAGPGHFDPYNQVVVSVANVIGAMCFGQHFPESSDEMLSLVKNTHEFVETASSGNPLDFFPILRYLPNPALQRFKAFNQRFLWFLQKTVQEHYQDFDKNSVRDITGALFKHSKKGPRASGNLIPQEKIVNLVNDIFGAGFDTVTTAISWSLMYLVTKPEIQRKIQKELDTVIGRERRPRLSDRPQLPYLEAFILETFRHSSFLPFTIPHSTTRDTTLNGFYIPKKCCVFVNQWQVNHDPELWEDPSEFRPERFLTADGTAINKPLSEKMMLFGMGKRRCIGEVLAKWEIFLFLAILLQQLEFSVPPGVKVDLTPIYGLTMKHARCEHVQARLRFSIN
Sequence of Voltage-gated inwardly rectifying potassium channel KCNH2 (Homo sapiens) (Q12809 whole entry, looked up): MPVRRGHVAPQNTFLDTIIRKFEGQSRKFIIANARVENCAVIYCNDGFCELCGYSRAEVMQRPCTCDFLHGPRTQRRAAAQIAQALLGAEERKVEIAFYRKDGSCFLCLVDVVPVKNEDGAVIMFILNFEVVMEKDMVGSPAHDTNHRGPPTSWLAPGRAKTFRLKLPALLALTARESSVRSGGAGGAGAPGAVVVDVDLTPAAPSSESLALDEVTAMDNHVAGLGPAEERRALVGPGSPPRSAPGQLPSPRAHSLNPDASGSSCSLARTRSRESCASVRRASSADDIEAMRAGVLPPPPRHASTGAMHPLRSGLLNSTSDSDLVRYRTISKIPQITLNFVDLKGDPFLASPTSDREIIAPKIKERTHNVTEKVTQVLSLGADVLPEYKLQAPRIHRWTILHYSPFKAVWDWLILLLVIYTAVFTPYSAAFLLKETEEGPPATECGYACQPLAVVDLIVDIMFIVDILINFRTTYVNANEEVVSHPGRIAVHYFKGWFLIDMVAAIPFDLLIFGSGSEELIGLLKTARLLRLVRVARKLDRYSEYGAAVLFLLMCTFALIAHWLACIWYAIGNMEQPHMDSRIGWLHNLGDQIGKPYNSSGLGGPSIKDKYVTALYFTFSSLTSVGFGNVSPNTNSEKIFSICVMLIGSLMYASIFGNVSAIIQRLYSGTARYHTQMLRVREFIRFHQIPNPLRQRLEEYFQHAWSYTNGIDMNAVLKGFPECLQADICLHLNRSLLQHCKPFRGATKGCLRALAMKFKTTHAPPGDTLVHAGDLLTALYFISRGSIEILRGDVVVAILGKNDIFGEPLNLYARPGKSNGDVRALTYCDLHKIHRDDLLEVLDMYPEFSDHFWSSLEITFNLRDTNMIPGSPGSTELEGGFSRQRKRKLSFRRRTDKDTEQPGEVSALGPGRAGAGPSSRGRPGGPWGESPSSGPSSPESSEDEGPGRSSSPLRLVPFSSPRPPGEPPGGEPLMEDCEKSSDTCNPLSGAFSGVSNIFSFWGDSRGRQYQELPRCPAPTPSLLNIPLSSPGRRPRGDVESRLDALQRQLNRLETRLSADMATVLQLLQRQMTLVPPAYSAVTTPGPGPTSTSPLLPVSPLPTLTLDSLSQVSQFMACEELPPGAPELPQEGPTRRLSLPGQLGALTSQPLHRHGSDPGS
Sequence of Cytochrome P450 2C19 (Homo sapiens) (P33261 whole entry, looked up): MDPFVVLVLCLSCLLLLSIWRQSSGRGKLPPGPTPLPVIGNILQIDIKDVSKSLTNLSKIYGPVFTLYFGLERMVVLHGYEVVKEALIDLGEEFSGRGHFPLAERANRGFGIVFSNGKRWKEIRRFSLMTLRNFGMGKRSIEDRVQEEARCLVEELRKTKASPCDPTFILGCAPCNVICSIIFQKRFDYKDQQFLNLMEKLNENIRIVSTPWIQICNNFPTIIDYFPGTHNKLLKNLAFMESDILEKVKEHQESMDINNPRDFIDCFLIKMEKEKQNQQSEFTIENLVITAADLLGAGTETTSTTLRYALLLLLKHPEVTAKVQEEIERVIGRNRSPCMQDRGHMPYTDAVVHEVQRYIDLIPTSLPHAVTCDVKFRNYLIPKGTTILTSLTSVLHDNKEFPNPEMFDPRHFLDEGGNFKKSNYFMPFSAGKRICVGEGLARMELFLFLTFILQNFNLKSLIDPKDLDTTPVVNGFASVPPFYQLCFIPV
Sequence of Cytochrome P450 2D6 (Homo sapiens) (P10635 whole entry, looked up): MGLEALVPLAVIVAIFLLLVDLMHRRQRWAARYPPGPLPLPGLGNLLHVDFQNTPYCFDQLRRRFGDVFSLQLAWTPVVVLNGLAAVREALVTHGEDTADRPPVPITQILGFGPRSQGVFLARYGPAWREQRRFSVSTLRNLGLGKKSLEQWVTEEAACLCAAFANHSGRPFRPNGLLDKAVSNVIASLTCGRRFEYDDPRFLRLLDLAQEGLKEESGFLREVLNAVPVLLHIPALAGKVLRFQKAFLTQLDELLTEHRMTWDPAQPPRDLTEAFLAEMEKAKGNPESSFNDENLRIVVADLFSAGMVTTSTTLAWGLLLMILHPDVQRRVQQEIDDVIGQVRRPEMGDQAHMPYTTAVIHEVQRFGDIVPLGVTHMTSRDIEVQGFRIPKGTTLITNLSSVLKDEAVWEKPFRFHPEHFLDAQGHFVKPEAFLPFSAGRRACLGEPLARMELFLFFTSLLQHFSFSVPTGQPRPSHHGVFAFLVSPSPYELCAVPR
Sequence of Cytochrome P450 2C9 (Homo sapiens) (P11712 whole entry, looked up): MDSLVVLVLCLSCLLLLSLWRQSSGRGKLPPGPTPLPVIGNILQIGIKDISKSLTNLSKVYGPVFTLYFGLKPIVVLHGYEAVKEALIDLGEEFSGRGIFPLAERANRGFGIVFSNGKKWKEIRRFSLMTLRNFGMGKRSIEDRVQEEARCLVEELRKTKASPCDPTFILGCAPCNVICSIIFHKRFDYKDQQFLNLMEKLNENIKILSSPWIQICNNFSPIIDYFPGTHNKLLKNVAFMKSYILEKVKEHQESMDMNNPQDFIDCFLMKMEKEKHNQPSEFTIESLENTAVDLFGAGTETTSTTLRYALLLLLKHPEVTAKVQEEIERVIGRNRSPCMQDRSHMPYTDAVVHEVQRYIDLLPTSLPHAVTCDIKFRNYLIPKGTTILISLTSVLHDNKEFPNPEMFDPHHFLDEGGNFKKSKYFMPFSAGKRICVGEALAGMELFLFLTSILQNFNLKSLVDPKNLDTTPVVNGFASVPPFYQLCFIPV

In the case of `Nc1ccc(S(=O)(=O)Nc2ccc(Cl)nn2)cc1`, the Potency result in assay [1], in assay [2], in assay [3] and in assay [4] was “inactive” each time.
`Cc1c(I)c(=O)n(-c2ccccc2)n1C`: the Potency result in assay [1], in assay [2], in assay [5] and in assay [4] was “inactive” in each case.
For the molecule `Brc1ccc(-c2ccccc2)cc1`, the Potency entry in assay [1], in assay [2], in assay [3] and in assay [4] was “inactive” in each case. For the same molecule, in assay [5], the Potency is 6.31 µM (active).
For `CNS(=O)(=O)CCc1ccc2[nH]cc(C3CCN(C)CC3)c2c1`, the Potency in assay [1] was 34.7 µM (active). In addition, the Potency entry in assay [2], in assay [5], in assay [3] and in assay [4] was “inactive” throughout.
On to `Cc1ccccc1N=O`, for which the Potency entry in assay [1] and in assay [2] was “inactive” in each case. For the same molecule, the Potency is 41 µM (active) in assay [5] and 36.5 µM (active) in assay [4].
As for `C=CCCCCCCCCCCCC`, the Potency entry in assay [1], in assay [2], in assay [5], in assay [3] and in assay [4] was “inactive” throughout.
With `O=Cc1ccc(Cl)c(Cl)c1`, the Potency entry in assay [1], in assay [2], in assay [3] and in assay [4] was “inactive” throughout.
As to `O=C(CCNNC(=O)c1ccncc1)NCc1ccccc1`, the Potency in assay [1] is 15.5 µM (active); in assay [2] it was 11 µM (active). Further, in assay [3], the Potency result was “inactive”.
In the case of `Oc1ccccc1-c1nnco1`, the Potency result in assay [1], in assay [2] and in assay [4] was “inactive” throughout. In addition, the Potency in assay [5] was 30.9 µM (active).
Regarding `C[Si](C)(C)C`, the Potency result in assay [1], in assay [2], in assay [3] and in assay [4] was “inactive” in each case.
Regarding `CN1C(C)(C)CCCC1(C)C`, in assay [1], the Potency is 2.45 µM (active). In addition, the Potency entry in assay [2], in assay [5], in assay [3] and in assay [4] was “inactive” throughout.
Take `Cc1cccc(C)c1NC(=O)c1ccccc1C(=O)O`: the Potency result in assay [1], in assay [2], in assay [5], in assay [3] and in assay [4] was “inactive” each time.
Consider `CC(C(=O)O)c1ccc2c(c1)CC(=O)c1ccccc1S2` (stereo not given), for which the Potency entry in assay [1], in assay [2], in assay [3] and in assay [4] was “inactive” in each case.
For `C[C@@H]1O[C@@H](O[C@@H]2[C@@H](O)[C@H](OCCc3ccc(O)c(O)c3)O[C@H](CO[C@@H]3O[C@H](CO)[C@@H](O)[C@H](O)[C@H]3O)[C@H]2OC(=O)/C=C/c2ccc(O)c(O)c2)[C@H](O)[C@H](O)[C@H]1O`, the Potency result in assay [1], in assay [2], in assay [5], in assay [3] and in assay [4] was “inactive” each time.
On to `COc1cc(C(=S)N2CCOCC2)cc(OC)c1OC`, for which the Potency result in assay [1], in assay [5] and in assay [4] was “inactive” throughout. Further, in assay [2], the Potency is 21.9 µM (active).
For the molecule `O=C(c1ccc(O)cc1)c1ccc(O)c(O)c1O`, the Potency in assay [1] and in assay [2] was 40.1 µM (active) each time. Also, the Potency result in assay [3] was “inactive”.
On to `CCNC(=O)C1CC(C)CCC1C(C)C` (stereo not given), for which the Potency entry in assay [1] and in assay [3] was “inactive” throughout. The Potency in assay [2] and in assay [4] was 17.8 µM (active) in each case.
As for `CCCCOC(=O)c1ccccc1`, the Potency entry in assay [1], in assay [5] and in assay [4] was “inactive” each time.
In the case of `O=C(OCC1(COC(=O)c2cccnc2)CCCC(COC(=O)c2cccnc2)(COC(=O)c2cccnc2)C1O)c1cccnc1`, the Potency is 38.9 µM (active) in assay [2] and 12.3 µM (active) in assay [6]. The Potency entry in assay [5] and in assay [3] was “inactive” in each case.
For the molecule `CCCCCCCCC1CCC(=O)O1` (stereo not given), the Potency was 56.4 µM (active) in assay [2] and 71 µM (active) in assay [6]. Also, the Potency result in assay [3] and in assay [4] was “inactive” throughout.
For the molecule `O=C1O[C@@H]2[C@@H](O)[C@H](O)O[C@@H]2[C@H]1O`, the Potency result in assay [1], in assay [5] and in assay [4] was “inactive” throughout.
Consider `Nc1ncnc(Nc2ccccc2)n1`, for which the Potency entry in assay [2], in assay [6], in assay [3] and in assay [4] was “inactive” in each case.
Turning to `O=C1c2cccc3c2[C@H](CCC3)CN1[C@@H]1CN2CCC1CC2`, the Potency entry in assay [2], in assay [6], in assay [5] and in assay [3] was “inactive” throughout.
For the molecule `CCC(C)NC(N)=O` (stereo not given), the Potency entry in assay [2], in assay [6], in assay [5], in assay [3] and in assay [4] was “inactive” throughout.
For the molecule `CCCCOCCOC(=O)COc1nc(Cl)c(Cl)cc1Cl`, the values for the Potency in assay [2] and in assay [5] were 31.7 µM (active) and 39.9 µM (active), respectively. Besides, the Potency result in assay [6] and in assay [4] was “inactive” in each case.
Turning to `CN(CCOc1ccc(NS(C)(=O)=O)cc1)CCc1ccc(NS(C)(=O)=O)cc1`, the Potency result in assay [2] and in assay [6] was “inactive” throughout.
Consider `CCN1CCc2nc(N)oc2CC1`, for which the Potency result in assay [2], in assay [6], in assay [5], in assay [3] and in assay [4] was “inactive” each time.
On to `COC(=O)CCc1ccc(OCC(O)CNC(C)C)cc1` (stereo not given), for which the Potency result in assay [2], in assay [6], in assay [5], in assay [3] and in assay [4] was “inactive” each time.

Values taken from PubChem BioAssay (Tox21).
